In the library only some 17% were active in any assay of this set; here they are far more common.
ClpP mod = qHTS Assay for Activators of ClpP. ATP-dependent Clp protease proteolytic subunit (Bacillus subtilis (strain 168)), P80244. purified B. subtilis ClpP, FRET peptide cleavage, 20 min. Potency, µM (highest dose often 57.5 µM), inactives show at the top dose activity change, negative = active. 340,000 tested, 1.9% active. AID 651965, 2013; active = well fitted falling curve with a large enough effect; inconclusive = small, poorly fitted or top-dose-only effect; inactive = no such curve, though single readings can be large or run the other way; note: the source files actives as falling curves though it sought activators and does not explain the sign; nearly all actives have a fitted effect of over 65% in size
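Buffer: 100 mM Tris/HCl pH8, 100 mM KCl, 0.05% low protease BSA, 2.5% glycerol, 0.01% Tween-20. ClpP 10 microg/mL final; 20 min RT; delta FRET normalized to ADEP and DMSO controls.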
TDP1 cell CPT = qHTS for Inhibitors of human tyrosyl-DNA phosphodiesterase 1 (TDP1): qHTS in cells in presence of CPT. chicken DT40 Tdp1-/-;hTDP1 cells + 20 nM CPT, ATP luminescence, 48 h. Potency, µM (series often up to 46.2 µM), for the others: top-dose activity change, negative = growth inhibition, actives largely listed as inhibitors. 420,000 tested, 12% active. AID 686979, 2013; note: % is set by controls: 0 for no effect and ±100 for the full control effect; nearly all actives have a fitted effect of over 55% in size
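Chicken DT40 Tdp1-/- cells complemented with human TDP1, 400 cells/well, exposed to compounds plus 20 nM camptothecin for at least 48 h at 37 C; viability read as ATP content by CellTiter-Glo luminescence.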
TDP1 block = qHTS Assay for Inhibitors of Tyrosyl-DNA Phosphodiesterase (TDP1). Tyrosyl-DNA phosphodiesterase 1 (Homo sapiens), Q9NUW8. recombinant TDP1, AlphaScreen DNA substrate cleavage. Potency, µM (titrated, usually from 130 µM), without a hit: at the top dose activity change, negative = inhibition, hits mostly inhibitors. 350,000 tested, 0.28% active; note: % is set by controls: 0 for no effect and ±100 for the full control effect; nearly all actives have a fitted effect of over 40% in size
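Steps: enzyme plus compound, 15 min RT; add biotin/phosphotyrosine-FITC oligonucleotide (15 nM final), react 5 min; add donor/acceptor beads (10 ug/ml final), 10 min; read AlphaScreen. Tdp1 at 1 nM final.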
TDP1 cell noCPT = qHTS for Inhibitors of human tyrosyl-DNA phosphodiesterase 1 (TDP1): qHTS in cells in absence of CPT. Potency, µM (top dose mostly 46.2 µM), without a hit: at the highest dose activity change, negative = growth inhibition, usual class: inhibitors. DT40 Tdp1-/- hTDP1 cells, no CPT, ATP luminescence, 48 h. 420,000 tested, 15% active; note: % is set by controls: 0 for no effect and ±100 for the full control effect; nearly all actives have a fitted effect of over 55% in size
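Cells were dispensed at 400 per well, compounds added by pin tool, plates incubated ≥48 hr at 37 °C, then CellTiter-Glo added for 30 min at room temperature before luminescence reading. Line: DT40 Tdp1-/- complemented with hTDP1; camptothecin omitted.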
* marks the source's active call; other numbers are inactive results; ? = inconclusive; . = no result given; ! = repeats disagree; [ ] = dose if it differs, or a comment. Unless noted, calls come from the whole dose curve; as a rule, active = well fitted curve in the direction sought with a large enough effect; inconclusive = small, poorly fitted or top-dose-only effect, or another doubt; inactive = no such curve, though single readings can be large; an effect the other way counts as inactive or inconclusive. Potency is the fitted concentration of half-maximal effect.

SMILES	ClpP mod	TDP1 cell CPT	TDP1 block	TDP1 cell noCPT
CCOc1ccc(CCN2C(=O)C(=O)N([C@@H](Cc3ccccc3)CN3CCC[C@H]3CN3C(=O)C(=O)NC[C@@H]3Cc3ccccc3)C[C@@H]2CC(C)C)cc1	-1.5%	?	.	18.4µM*
COc1nnc(-c2ccc(N3CCCCC3)c(N)c2)c2ccccc12	-1.9%	7.31µM*	.	8.2µM*
Cc1c(C(=O)NCc2ccc(C#N)cc2)sc(=O)n1Cc1ccccn1	0.7%	-5.0%	.	2.4%
COC(=O)c1cc(C)ccc1OCc1ccc([N+](=O)[O-])cc1	-0.1%	7.0%	7.7%	-1.9%
COc1ccc(NC(=O)COc2ccc(S(=O)(=O)NC3CCCCC3)cc2)c(OC)c1	1.4%	14.6µM*	-1.1%	16.4µM*
CCOc1cc(N2CCOCC2)c(OCC)cc1NC(=O)c1cc(S(=O)(=O)N2CCOCC2)ccc1Cl	-1.1%	-109.8%	-9.7%	-102.7%
COc1cccc(OCc2cc(C(=O)N(Cc3ccccc3)CC3CC3)no2)c1	-0.4%	-27.3%	-6.4%	?
COc1cc(C(C)=O)ccc1OCC(=O)NCC(c1ccc(F)cc1)N1CCOCC1 (configuration not stated)	.	-18.7%	0.1%	-14.4%
O=c1cc(N2CCN(c3ccc(F)cc3)CC2)[nH]c(=O)n1-c1ccc(Br)cc1	-0.2%	?	0.0%	?
C/C(=N\NC(=S)Nc1c(C)cccc1C)c1ccc(O)cc1	-2.5%	16.4µM*	8.4%	?
O=C(C[n+]1cccc(Br)c1)c1ccc(F)cc1	0.2%	-3.6%	.	0.2%
COc1cc(/C=N/Nc2snc(SC)c2C#N)ccc1O	-21.5%	3.98µM*	2.0%	3.16µM*
CCOc1ccc(-n2ccnc2SCC(=O)Nc2ccc(OC)cc2OC)cc1	-0.6%	6.2%	8.8%	?
COc1ccc(-c2noc(N3CCC(C(=O)N4CCN(c5ccccn5)CC4)CC3)n2)cc1	?	23.1µM*	6.8%	10.3µM*
CC1=CC2=NC(=O)/C(=C\c3ccc(-c4cccc(Cl)c4)o3)C(=N)N2O1	1.0%	4.61µM*	-9.4%	2.59µM*
COc1cccc(CNC(=O)[C@@H]2CCCN2C(=O)[C@@H]2CCCN2)c1	0.4%	0.9%	.	-15.6%
CS(=O)(=O)N1CCN(c2ccc(NC(=O)c3ccc([N+](=O)[O-])o3)cc2)CC1	0.7%	2.59µM*	0.0%	7.31µM*
CCOC(=O)c1nc(S(C)(=O)=O)ncc1Cl	2.5%	4.11µM*	4.1%	3.66µM*
CS(=O)(=O)c1ccc(Cl)c(NC(=O)CCl)c1	-3.3%	5.8µM*	-5.4%	10.3µM*
O=C(C1=C[C@@H](c2ccc3c(c2)OCO3)C[C@@H](OCCCCO)O1)N1CCN(Cc2ccc3c(c2)OCO3)CC1	-4.8%	?	5.1%	?
O=C(N1CCN(c2ccccc2F)CC1)C1(c2cccs2)CCOCC1	-2.6%	?	-1.1%	18.4µM*
Cc1ccc(C(=O)N2CCN(S(=O)(=O)c3ccc(C)cc3)CC2)cc1	.	-29.0%	0.0%	-29.6%
CCc1ccc2oc(C(=O)Nc3cccc(Cl)c3C)cc(=O)c2c1	-1.9%	?	2.5%	-24.4%
COC(=O)c1ccc(Nc2nc(N3CCOCC3)nc(N3CCOCC3)n2)cc1	-2.5%	?	2.2%	-23.7%
CCc1nc2ccc(C(=O)Nc3cc(-c4ccccc4)ccc3OC)cn2c1N(C=O)CCC(C)C	?	16.4µM*	.	14.6µM*
SMILES	ClpP mod	TDP1 cell CPT	TDP1 block	TDP1 cell noCPT
C[C@H]1Cc2c(COc3ccccc3)nc3c(c2CO1)CN(C(=O)c1cccnc1)CC3	.	.	6.8%[21 µM]	.
O=C(c1ccccc1C(=O)N(c1ccccc1)c1ccccc1)N1CCCCC1	0.7%	?	2.7%	?
CCOC(=O)N1CCN(c2nc(-c3cccc(OC)c3)cc(C(F)(F)F)n2)CC1	28.2µM*	?	1.9%	20.6µM*
CCN(CC(=O)Nc1c(F)cccc1F)C(=O)C1CCN(c2ncnc3sc(C)c(C)c23)CC1	1.3%	20.6µM*	-5.5%	18.4µM*
CC(C)Cc1ccc(S(=O)(=O)N2CCC(c3ccncc3)CC2)cc1	-0.1%	9.2µM*	7.4%	7.31µM*
COc1ccccc1NC(=O)CSc1nc(O)c(C/C=C/c2ccccc2)c(=O)[nH]1	0.2%	-6.1%	.	-17.9%
COc1cccc(/C=N/NC(=S)NC2CC3CCC2C3)c1OC (configuration not stated)	-23.6%	?	3.8%	20.6µM*
CCN(CCCNC(=O)c1cc(Nc2ccccc2OC)nc2ccccc12)c1cccc(C)c1	?	20.6µM*	0.0%	7.31µM*
CN(c1ccc(C(=O)N2CCN(Cc3ccc4c(c3)OCO4)CC2)cc1)S(C)(=O)=O	.	-8.0%	-1.2%	-28.6%
CC(C)CO/N=C1/C[C@@H](O)[C@@H](O)[C@@H]2[C@@H]3C(=O)N(C4CCCCC4)C(=O)[C@H]3CC[C@@H]12	.	.	0.5%[21 µM]	.
COc1cc(CNCc2ccncc2)cc(Br)c1OCc1ccccc1F	0.9%	?	4.9%	?
COc1ccc(C(=O)N/N=C/c2c(CO)cnc(C)c2O)cc1	?	5.8µM*	7.5%	23.1µM*
S=C(NCc1ccc(Cl)cc1Cl)NC1CCCCC1	1.7%	?	2.6%	?
COc1ccc(CN2CCN(Cc3ccc4cc(F)ccc4n3)CC2CCO)c(C)c1C (configuration not stated)	.	16.4µM*	4.3%	?
O=C1CC(=O)OC(c2ccc([N+](=O)[O-])cc2)O1	-1.9%	3.26µM*	.	2.31µM*
Cc1csc(SC(C)C(=O)NCC2CCCO2)n1 (configuration not stated)	-17.8%	0.9%	0.6%	3.3%
Cc1ccc(C2CC(c3ccccc3)=NN2c2ccc(S(N)(=O)=O)cc2)cc1 (configuration not stated)	4.6%	29.1µM*	.	?
CCOC(=O)c1cccc(NC(=O)C2CCCN(S(=O)(=O)c3c(C)n[nH]c3C)C2)c1 (configuration not stated)	-0.1%	?	6.0%	?
Cc1cccc(C)c1-n1nnnc1C(c1cccc2ccccc12)N1CCN(C/C=C/c2ccccc2)CC1 (configuration not stated)	-1.9%	4.61µM*	.	5.8µM*
Cc1ccc2nc(/C(C#N)=C\c3ccc(N4CCCCC4)c([N+](=O)[O-])c3)[nH]c2c1	-2.4%	20.6µM*	7.1%	10.3µM*
Cc1nc2ccc(C(=O)N(C)Cc3ccco3)cn2c1N(C)CC1CCCCC1	-0.9%	18.4µM*	.	13µM*
COc1ccccc1Cn1c(CNS(=O)(=O)c2cccc([N+](=O)[O-])c2)nc2cccnc21	-14.8%	20.6µM*	11.0%	16.4µM*
